{"source": "PubChem BioAssay", "note": "Values joined by “and” are separate entries in the source; they are usually repeats but may differ in a detail not shown here. Identical values can stand only once. Some compounds were tested as several samples or in several runs, with calls that do not always agree. Active and inactive are the calls of the source. No stated cut-off is given here; in the data, active means inhibition above about 80%; inactive means the rest.", "data": [{"assay": "HTB85 osteosarcoma cell growth inhibition, synergistic combos for chromothripsis tumors, BGB or cisplatin IC20 combos (AID 1671453);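 further: cells exposed for 96 hours before readout; 0% = vehicle DMSO and 100% = high DMSO killing control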", "details": "HTB85 osteosarcoma cells, drug combinations, single agent, at 5 µM, stronger effect = higher value", "units": {"inhibition": "%"}, "values": [{"smiles": "CC(Oc1cc(-c2cnn(C3CCNCC3)c2)cnc1N)c1c(Cl)ccc(F)c1Cl", "note": "(stereo unspecified)", "inhibition": 47.7}, {"smiles": "O=C(O)c1cc2cccc([N+](=O)[O-])c2[nH]1", "inhibition": -17.2}, {"smiles": "O=c1[nH]c(=O)n(C2CC(O)C(CO)O2)cc1I", "note": "(stereo unspecified)", "inhibition": -17.4}]}, {"assay": "CRL2098 osteosarcoma cell growth inhibition, synergistic combos for chromothripsis tumors, BGB or cisplatin IC20 combos (AID 1671454);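 further: cells exposed for 96 h before readout; 0% = vehicle DMSO and 100% = killing by high DMSO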", "details": "CRL2098 osteosarcoma cells, drug combinations, at 0.5 µM, stronger effect = higher value", "values": [{"smiles": "COc1ccccc1S(=O)(=O)Nc1ccc2c(c1)CN(C)C(=O)N2", "inhibition": "-31.4% (inactive)"}, {"smiles": "Cc1cc(C#N)cc(C)c1Oc1nc(Nc2ccc(C#N)cc2)nc(N)c1Br", "inhibition": "-46.8% (inactive)"}, {"smiles": "Nc1ncn(C2OC(CO)C(O)C2O)c(=O)n1", "note": "(stereo unspecified)", "inhibition": "-21% (inactive)"}, {"smiles": "Cc1cc(C)c(Nc2ccnc(Nc3ccc(C#N)cc3)n2)c(C)c1", "inhibition": "-8.33% (inactive)"}, {"smiles": "COc1ccc(CC(N)C(=O)NC2C(CO)OC(n3cnc4c(N(C)C)ncnc43)C2O)cc1", "note": "(stereo unspecified)", "inhibition": "56.1% (inactive) and 91.8% (active)"}, {"smiles": "O=c1ccn(C2OC(CO)C(O)C2O)c(=O)[nH]1", "note": "(stereo unspecified)", "inhibition": "9.28% (inactive) and -75.8% (inactive)"}, {"smiles": "CC=C1NC(=O)C2CSSCCC=CC(CC(=O)NC(C(C)C)C(=O)N2)OC(=O)C(C(C)C)NC1=O", "note": "(stereo unspecified)", "inhibition": "94.7% (active) and 97.3% (active)"}, {"smiles": "CN(C)CC(=O)Nc1ccc2[nH]c(=O)c3ccccc3c2c1", "inhibition": "-36.8% (inactive) and -23.4% (inactive) and -51.4% (inactive)"}, {"smiles": "CC1OC(n2cc(F)c(=O)[nH]c2=O)C(O)C1O", "note": "(stereo unspecified)", "inhibition": "-5.43% (inactive)"}, {"smiles": "Nc1ccn(C2OC(CO)C(O)C2(F)F)c(=O)n1", "note": "(stereo unspecified)", "inhibition": "68.5% (inactive) and 65.4% (inactive) and 40.8% (inactive)"}, {"smiles": "Cc1cn(C2CC(N=[N+]=[N-])C(CO)O2)c(=O)[nH]c1=O", "note": "(stereo unspecified)", "inhibition": "-75.6% (inactive) and -23.9% (inactive)"}, {"smiles": "CC(C=CC(=O)NO)=CC(C)C(=O)c1ccc(N(C)C)cc1", "note": "(stereo unspecified)", "inhibition": "70.4% (inactive)"}, {"smiles": "NC(=S)NN=Cc1ncccc1N", "inhibition": "-55.6% (inactive)"}, {"smiles": "CC(C)(C#N)c1ccc(N2C(=O)OCc3cnc4ccc(-c5cnc6ccccc6c5)cc4c32)cc1", "inhibition": "-42.5% (inactive)"}, {"smiles": "CC1CN(c2c(F)c(N)c3c(=O)c(C(=O)O)cn(C4CC4)c3c2F)CC(C)N1", "note": "(stereo unspecified)", "inhibition": "10.8% (inactive)"}, {"smiles": "CCCCN(Cc1ccc(C(=O)NO)cc1)C(=O)Nc1ccccc1", "inhibition": "-11.3% (inactive) and -33.3% (inactive)"}, {"smiles": "O=c1[nH]cnc2c1ncn2C1OC(CO)C(O)C1O", "note": "(stereo unspecified)", "inhibition": "-90% (inactive) and -56.6% (inactive)"}, {"smiles": "Cc1cc(C=CC#N)cc(C)c1Nc1ccnc(Nc2ccc(C#N)cc2)n1", "inhibition": "-49.8% (inactive)"}, {"smiles": "CC(Oc1cc(-c2cnn(C3CCNCC3)c2)cnc1N)c1c(Cl)ccc(F)c1Cl", "note": "(stereo unspecified)", "inhibition": "-32.5% (inactive)"}, {"smiles": "O=C(O)c1cc2cccc([N+](=O)[O-])c2[nH]1", "inhibition": "-68.3% (inactive)"}, {"smiles": "O=c1[nH]c(=O)n(C2CC(O)C(CO)O2)cc1I", "note": "(stereo unspecified)", "inhibition": "-42.2% (inactive)"}]}, {"assay": "CRL2098 osteosarcoma cell growth inhibition, synergistic combos for chromothripsis tumors, BGB or cisplatin IC20 combos (AID 1671454)", "details": "CRL2098 osteosarcoma cells, drug combinations, measured here: combination with BGB at IC20, at 0.5 µM, stronger effect = higher value", "values": [{"smiles": "COc1ccccc1S(=O)(=O)Nc1ccc2c(c1)CN(C)C(=O)N2", "inhibition": "0.952%"}, {"smiles": "Cc1cc(C#N)cc(C)c1Oc1nc(Nc2ccc(C#N)cc2)nc(N)c1Br", "inhibition": "-26.7%"}, {"smiles": "Nc1ncn(C2OC(CO)C(O)C2O)c(=O)n1", "note": "(stereo unspecified)", "inhibition": "-8.95%"}, {"smiles": "Cc1cc(C)c(Nc2ccnc(Nc3ccc(C#N)cc3)n2)c(C)c1", "inhibition": "-39%"}, {"smiles": "COc1ccc(CC(N)C(=O)NC2C(CO)OC(n3cnc4c(N(C)C)ncnc43)C2O)cc1", "note": "(stereo unspecified)", "inhibition": "67.8% and 88.9%"}, {"smiles": "O=c1ccn(C2OC(CO)C(O)C2O)c(=O)[nH]1", "note": "(stereo unspecified)", "inhibition": "0.692% and -94%"}, {"smiles": "CC=C1NC(=O)C2CSSCCC=CC(CC(=O)NC(C(C)C)C(=O)N2)OC(=O)C(C(C)C)NC1=O", "note": "(stereo unspecified)", "inhibition": "91% and 95.3%"}, {"smiles": "CN(C)CC(=O)Nc1ccc2[nH]c(=O)c3ccccc3c2c1", "inhibition": "-71.3% and -23.5% and -26.5%"}, {"smiles": "CC1OC(n2cc(F)c(=O)[nH]c2=O)C(O)C1O", "note": "(stereo unspecified)", "inhibition": "-21.1%"}, {"smiles": "Nc1ccn(C2OC(CO)C(O)C2(F)F)c(=O)n1", "note": "(stereo unspecified)", "inhibition": "53% and 49.8% and 5.09%"}, {"smiles": "Cc1cn(C2CC(N=[N+]=[N-])C(CO)O2)c(=O)[nH]c1=O", "note": "(stereo unspecified)", "inhibition": "-42.6% and -11.7%"}, {"smiles": "CC(C=CC(=O)NO)=CC(C)C(=O)c1ccc(N(C)C)cc1", "note": "(stereo unspecified)", "inhibition": "75.9%"}, {"smiles": "NC(=S)NN=Cc1ncccc1N", "inhibition": "-6.91%"}, {"smiles": "CC(C)(C#N)c1ccc(N2C(=O)OCc3cnc4ccc(-c5cnc6ccccc6c5)cc4c32)cc1", "inhibition": "-42.2%"}, {"smiles": "CC1CN(c2c(F)c(N)c3c(=O)c(C(=O)O)cn(C4CC4)c3c2F)CC(C)N1", "note": "(stereo unspecified)", "inhibition": "-2.31%"}, {"smiles": "CCCCN(Cc1ccc(C(=O)NO)cc1)C(=O)Nc1ccccc1", "inhibition": "5.14% and -65%"}, {"smiles": "O=c1[nH]cnc2c1ncn2C1OC(CO)C(O)C1O", "note": "(stereo unspecified)", "inhibition": "-87.4% and -18.5%"}, {"smiles": "Cc1cc(C=CC#N)cc(C)c1Nc1ccnc(Nc2ccc(C#N)cc2)n1", "inhibition": "-61.5%"}, {"smiles": "CC(Oc1cc(-c2cnn(C3CCNCC3)c2)cnc1N)c1c(Cl)ccc(F)c1Cl", "note": "(stereo unspecified)", "inhibition": "-20.2%"}, {"smiles": "O=C(O)c1cc2cccc([N+](=O)[O-])c2[nH]1", "inhibition": "-23.9%"}, {"smiles": "O=c1[nH]c(=O)n(C2CC(O)C(CO)O2)cc1I", "note": "(stereo unspecified)", "inhibition": "-45.9%"}]}, {"assay": "CRL2098 osteosarcoma cell growth inhibition, synergistic combos for chromothripsis tumors, BGB or cisplatin IC20 combos (AID 1671454)", "details": "CRL2098 osteosarcoma cells, drug combinations, measured here: combination with cisplatin at IC20, at 0.5 µM, stronger effect = higher value", "values": [{"smiles": "COc1ccccc1S(=O)(=O)Nc1ccc2c(c1)CN(C)C(=O)N2", "inhibition": "-85.9%"}, {"smiles": "Cc1cc(C#N)cc(C)c1Oc1nc(Nc2ccc(C#N)cc2)nc(N)c1Br", "inhibition": "-48.1%"}, {"smiles": "Nc1ncn(C2OC(CO)C(O)C2O)c(=O)n1", "note": "(stereo unspecified)", "inhibition": "-58.6%"}, {"smiles": "Cc1cc(C)c(Nc2ccnc(Nc3ccc(C#N)cc3)n2)c(C)c1", "inhibition": "10.4%"}, {"smiles": "COc1ccc(CC(N)C(=O)NC2C(CO)OC(n3cnc4c(N(C)C)ncnc43)C2O)cc1", "note": "(stereo unspecified)", "inhibition": "54.9% and 94.1%"}, {"smiles": "O=c1ccn(C2OC(CO)C(O)C2O)c(=O)[nH]1", "note": "(stereo unspecified)", "inhibition": "13.9% and -68.3%"}, {"smiles": "CC=C1NC(=O)C2CSSCCC=CC(CC(=O)NC(C(C)C)C(=O)N2)OC(=O)C(C(C)C)NC1=O", "note": "(stereo unspecified)", "inhibition": "96.7% and 99.1%"}, {"smiles": "CN(C)CC(=O)Nc1ccc2[nH]c(=O)c3ccccc3c2c1", "inhibition": "-19% and -5.62% and -82%"}, {"smiles": "CC1OC(n2cc(F)c(=O)[nH]c2=O)C(O)C1O", "note": "(stereo unspecified)", "inhibition": "-73.9%"}, {"smiles": "Nc1ccn(C2OC(CO)C(O)C2(F)F)c(=O)n1", "note": "(stereo unspecified)", "inhibition": "70.5% and 84.6% and 51.6%"}, {"smiles": "Cc1cn(C2CC(N=[N+]=[N-])C(CO)O2)c(=O)[nH]c1=O", "note": "(stereo unspecified)", "inhibition": "-96.9% and -12%"}, {"smiles": "CC(C=CC(=O)NO)=CC(C)C(=O)c1ccc(N(C)C)cc1", "note": "(stereo unspecified)", "inhibition": "61.3%"}, {"smiles": "NC(=S)NN=Cc1ncccc1N", "inhibition": "-62.8%"}, {"smiles": "CC(C)(C#N)c1ccc(N2C(=O)OCc3cnc4ccc(-c5cnc6ccccc6c5)cc4c32)cc1", "inhibition": "-56.5%"}, {"smiles": "CC1CN(c2c(F)c(N)c3c(=O)c(C(=O)O)cn(C4CC4)c3c2F)CC(C)N1", "note": "(stereo unspecified)", "inhibition": "38.8%"}, {"smiles": "CCCCN(Cc1ccc(C(=O)NO)cc1)C(=O)Nc1ccccc1", "inhibition": "14.3% and -15.5%"}, {"smiles": "O=c1[nH]cnc2c1ncn2C1OC(CO)C(O)C1O", "note": "(stereo unspecified)", "inhibition": "-101% and -96.8%"}, {"smiles": "Cc1cc(C=CC#N)cc(C)c1Nc1ccnc(Nc2ccc(C#N)cc2)n1", "inhibition": "-40%"}, {"smiles": "CC(Oc1cc(-c2cnn(C3CCNCC3)c2)cnc1N)c1c(Cl)ccc(F)c1Cl", "note": "(stereo unspecified)", "inhibition": "-64.1%"}, {"smiles": "O=C(O)c1cc2cccc([N+](=O)[O-])c2[nH]1", "inhibition": "-78.8%"}, {"smiles": "O=c1[nH]c(=O)n(C2CC(O)C(CO)O2)cc1I", "note": "(stereo unspecified)", "inhibition": "-41.5%"}]}]}
